Assay results taken from PubChem BioAssay (EPA / NIEHS).
Inconclusive results are not listed. Calls of active or inactive are those of the source. Rule for the calls: active = hit-call score of the fitted dose curve at least 0.9, where 1 is the maximum; inconclusive = response in the unintended direction; inactive = score below 0.9.

Assay: ACEA_AR_antagonist_AUC_viability: ACEA Biosciences xCELLigence Real-Time Cell Analysis on Androgen Receptor Antagonism for Viability (AID 2283776);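 note: area under impedance growth curve at 80 h after dosing as viability; hits lower the growth signal relative to DMSO meaning cytotoxicity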
Method: ACEA_AR_antagonist is a cell-based, single-readout assay that uses 22Rv1, a human prostate cancer cell line, with measurements taken at 80 hours after chemical dosing in a 384-well plate, although TO5 and TO6 (mc0.srcf) used a 96-well plate. Differences in plate size can be ignored given data normalization.ACEA_AR_80hr is one of two assay component(s) measured or calculated from the […] assay. It is designed to make measurements of real-time cell-growth kinetics, a form of growth reporter, as detected with electrical impedance signals by Real-Time Cell Electrode Sensor (RT-CES) technology.Data from the assay component ACEA_AR_antagonist_AUC_viability was analyzed in the positive analysis fitting direction relative to DMSO as the negative control and baseline of activity. Using a type of growth reporter, loss-of-signal activity can be used to understand changes in the viability. Furthermore, this assay endpoint can be referred to as a secondary readout, because this assay has produced multiple assay endpoints where this one serves a viability function. To generalize the intended target to other relatable targets, this assay endpoint is annotated to the cell cycle intended target family, where the subfamily is cytotoxicity.
The xCELLigence system Multi-E-Plate stations were used to measure the time-dependent response to chemicals. Each compound was tested in an eight-point, 1:4 serial dilution series starting at a maximum final concentration of 100 uM. A maximum starting concentration of 0.5% DMSO was present in the 100 uM chemical samples and was diluted along with the test article dilution series. The screen was performed in biological duplicate using two separate, 96-well, E-Plates 96 for each dilution series (n = 2). Positive controls (MG132 and testosterone) and a negative control (assay media) were tested in quadruplicate on each testing plate. Then, 0.5% and 0.125% DMSO were tested in duplicates in each plate to serve as solvent controls for the 2 highest concentrations of testing compounds: 100 uM and 25 uM. Reference compounds were tested with 8 concentrations with 1:5 serial dilutions. All screening was carried out by ACEA Biosciences, Inc. (San Diego, CA). 22Rv1 cells purchased from ATCC were maintained in media supplemented with 10% fetal bovine serum (FBS). Before screening, 22Rv1 cells were preconditioned in assay medium. Cells were then detached and seeded in E-Plates 96 in assay medium. After overnight monitoring of growth once every hour, compounds were added to […] cells and remained in the medium until the end of the experiment. Cellular responses were then recorded once every 5 min for the first 5 h, and once every hour for an additional 100 h.

SMILES	outcome	AC50
OC[C@H]1O[C@@H]2O[C@H]3[C@H](O)[C@@H](O)[C@@H](O[C@H]4[C@H](O)[C@@H](O)[C@@H](O[C@H]5[C@H](O)[C@@H](O)[C@@H](O[C@H]6[C@H](O)[C@@H](O)[C@@H](O[C@H]7[C@H](O)[C@@H](O)[C@@H](O[C@H]1[C@H](O)[C@H]2O)O[C@@H]7CO)O[C@@H]6CO)O[C@@H]5CO)O[C@@H]4CO)O[C@@H]3CO	inactive	
CCOc1ccc2[nH]cc(C(=O)NCc3ccccc3)c(=O)c2n1		35.9 µM (active)
CCCOc1ccc(S(=O)(=O)N2CCN(CC)CC2)cc1-c1nc2c(CC)n(Cc3ccccn3)nc2c(=O)[nH]1	inactive	
Cn1cc[nH]c1=S	inactive	
O=S1(=O)CCCO1	inactive	
OCc1ccccc1	inactive	
CCc1ccc(O)c(C(C)(C)C)c1		70.5 µM (active)
COCc1nnc(-c2ccc[n+]([O-])c2)n1-c1c(Cl)c(Cl)cc2[nH]c(=O)c(=O)[nH]c12	inactive	
COc1cc2c(c(OC)c1OC)-c1ccc(OC)c(=O)cc1[C@@H](NC(C)=O)CC2		0.00231 µM (active)
CCCCCCCCN(C)C	inactive	
OCCNCCO	inactive	
CCCCCCOC(=O)CC(CC(=O)OCCCCCC)(OC(=O)CCC)C(=O)OCCCCCC	inactive	
c1ccc2cc3ccccc3cc2c1	inactive	
O=C(O)c1ccc2c(c1)nc(C(=O)NC1CCN(C3CC3)CC1)n2Cc1cc(-c2ccc(Cl)s2)on1		15.8 µM (active)
CCn1nc(C)c2c1C(=O)NCC(c1ccc(O)cc1)=N2		15.1 µM (active)
OC(CCl)CCl	inactive	
CC(=O)c1ccccc1	inactive	
C=CN1CCCC1=O	inactive	
CCc1cccc(CC)c1N		9.94 µM (active)
Cc1ncc([C@@H](CCCCCCc2ccc3c(n2)NCCC3)CC(=O)O)cn1		0.00579 µM (active)

SMILES	outcome	AC50
NC(N)=O	inactive	
O=C(O)c1cccc(C[C@@H]2COc3ccc(OCc4nc5cc(F)ccc5s4)cc3[C@@H]2O)c1	inactive	
c1ccc(C(O[C@@H]2CCCN(CCc3ccc4c(c3)OCO4)C2)c2ccccc2)cc1		58.3 µM (active)
Cc1ccc(S(=O)(=O)NC(=O)NN2CCCCCC2)cc1	inactive	
COS(C)(=O)=O	inactive	
C[C@@H](Oc1ccc(CNC(=O)c2cccnc2Oc2ccc3c(c2)OCO3)c(F)c1)C(=O)O	inactive	
O=c1[nH]cnc2c1ncn2[C@H]1CC[C@@H](CO)O1	inactive	
CCCC(CCC)C(=O)O		50 µM (active)
CCN(CC)C(=S)SSC(=S)N(CC)CC		26 µM (active)
c1ccc2c(c1)-c1cccc3c1c-2cc1ccccc13		4.1 µM (active)
Nc1ccn([C@@H]2O[C@H](CO)[C@@H](O)[C@@H]2O)c(=O)n1		0.88 µM (active)
CCOC(N)=O	inactive	
CC(C)CC(C)O (stereo not given)	inactive	
Cc1nccn1-c1ccc(Sc2cccc(C3(C(N)=O)CCOCC3)c2)cc1		24 µM (active)
OC(Cn1cncn1)(Cn1cncn1)c1ccc(F)cc1F	inactive	
O=C(NO)C1(NS(=O)(=O)c2ccc(Oc3ccc(F)cc3)cc2)CCOCC1		50 µM (active)
c1ccc2ncccc2c1	inactive	
O=C(O)c1cccc(C(=O)O)c1	inactive	
NNC(=O)c1ccncc1	inactive	
CCCCCCCCCCCCCCO		50 µM (active)
